Assay results reported in PubChem BioAssay (NCI).
The panel holds about 83,000 compounds, 20% with a hit somewhere; the sample as a whole holds those more often.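 Testing used 96-well plates and a 48-hour single-concentration exposure. Example: -40 means 40% of the starting cells died.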 Calls of active or inactive are those of the source. How the source made its calls: active means growth percent below 10; inactive means the rest.

Columns and labels:
Test in all cases: NCI-60 one-dose screen, 48 h (100 = growth as untreated, 0 = no growth, -100 = all killed)
Details in all cases: 10 µM unless noted
SK-MEL-2 melanoma = tested on: SK-MEL-2 melanoma
EKVX NSCLC = tested on: EKVX NSCLC
SN12C renal = tested on: SN12C renal
UO-31 renal = tested on: UO-31 renal
TK-10 renal = tested on: TK-10 renal
ACHN renal = tested on: ACHN renal
CAKI-1 renal = tested on: CAKI-1 renal
A498 renal = tested on: A498 renal
CCRF-CEM leukemia = tested on: CCRF-CEM leukemia
MOLT-4 leukemia = tested on: MOLT-4 leukemia

Measured: growth

CCCCCCCCCC1=NC(C)(C)CN1C(C)(C)CO
inactive: SK-MEL-2 melanoma 124% | EKVX NSCLC 90.8% | SN12C renal 83.6% | UO-31 renal 56.8% | TK-10 renal 97.7% | ACHN renal 93.6% | CAKI-1 renal 75% | A498 renal 93% | CCRF-CEM leukemia 82.4% | MOLT-4 leukemia 15.9%

CC(=O)c1ccc(Nc2nc(Cl)nc(Oc3c(Cl)cccc3Cl)n2)cc1
inactive: SK-MEL-2 melanoma 97.1% | EKVX NSCLC 77.2% | SN12C renal 93.1% | UO-31 renal 77.8% | TK-10 renal 115% | ACHN renal 98.3% | CAKI-1 renal 85.5% | A498 renal 69.3% | CCRF-CEM leukemia 91% | MOLT-4 leukemia 77.1%

Nc1nc(N)c2cc(Sc3ccc(Cl)cc3)ccc2n1
inactive: SK-MEL-2 melanoma 50.7% | EKVX NSCLC 33.6% | SN12C renal 29.7% | UO-31 renal 21.6% | TK-10 renal 43% | ACHN renal 23% | CAKI-1 renal 13.5% | A498 renal 63.6% | CCRF-CEM leukemia 41.5% | MOLT-4 leukemia 25.8%

COc1cc2c(cc1C)NC(=O)/C2=C\c1c[nH]c2ccccc12
inactive: SK-MEL-2 melanoma 76.4% | EKVX NSCLC 74.5% | SN12C renal 67.8% | UO-31 renal 27.6% | TK-10 renal 83.7% | ACHN renal 61.8% | CAKI-1 renal 10.6% | A498 renal 78.5% | CCRF-CEM leukemia 53.6% | MOLT-4 leukemia 24.4%

Cc1cc(C)cc(NC(=O)Cn2nncc2CN2C(=O)CSC2=O)c1
inactive: SK-MEL-2 melanoma 106% | EKVX NSCLC 90.3% | SN12C renal 103% | UO-31 renal 99.7% | TK-10 renal 99.8% | ACHN renal 99.6% | CAKI-1 renal 95.2% | A498 renal 118% | CCRF-CEM leukemia 113% | MOLT-4 leukemia 105%

COC(=O)/C=C/c1cc(OC(C)=O)c2c(c1)[C@@H](C(=O)OC)[C@H](c1ccc(OC(C)=O)c(OC(C)=O)c1)O2
inactive: SK-MEL-2 melanoma 37.9% | EKVX NSCLC 34.2% | SN12C renal 24.2% | UO-31 renal 39.3% | TK-10 renal 48.5% | ACHN renal 24.3% | CAKI-1 renal 17.9% | MOLT-4 leukemia 14.9%
active: A498 renal -14.3% | CCRF-CEM leukemia 6.74%

Cc1ccc(N=CNN=C(N)N)cc1
inactive: SK-MEL-2 melanoma 114% | EKVX NSCLC 117% | SN12C renal 99.3% | UO-31 renal 76.6% | TK-10 renal 118% | ACHN renal 102% | CAKI-1 renal 97% | A498 renal 99.2% | CCRF-CEM leukemia 101% | MOLT-4 leukemia 95.4%

CCCNC(=S)N/N=C(\C)c1ccccn1
active: UO-31 renal -0.774% | CAKI-1 renal 6.68% | MOLT-4 leukemia 6.93%
inactive: SK-MEL-2 melanoma 69.8% | EKVX NSCLC 12.1% | SN12C renal 31.6% | TK-10 renal 47.4% | ACHN renal 10.8% | A498 renal 30.8% | CCRF-CEM leukemia 15.9%

COc1cc(CN2CCO[C@H](COc3cccc(F)c3)C2)ccc1Cl
inactive: SK-MEL-2 melanoma 31% | EKVX NSCLC 46.3% | SN12C renal 29.3% | UO-31 renal 45.6% | TK-10 renal 46.9% | ACHN renal 53.9% | CAKI-1 renal 41.3% | A498 renal 30.6% | CCRF-CEM leukemia 42.8% | MOLT-4 leukemia 52.8%

CC1=C(O)C(=O)C(c2c(C)cc(C)c(Br)c2C)=C(O)C1=O
inactive: SK-MEL-2 melanoma 81.6% | EKVX NSCLC 81.8% | SN12C renal 55% | UO-31 renal 83.7% | TK-10 renal 73.6% | ACHN renal 54% | CAKI-1 renal 50.2% | A498 renal 64.1% | CCRF-CEM leukemia 43.1% | MOLT-4 leukemia 54.6%

NC(=Nc1ccccc1)SCCCSC(N)=Nc1ccccc1
inactive: SK-MEL-2 melanoma 90.8% | EKVX NSCLC 78.8% | SN12C renal 89.3% | UO-31 renal 42.1% | TK-10 renal 101% | ACHN renal 81.5% | CAKI-1 renal 76.4% | A498 renal 80.2% | CCRF-CEM leukemia 79.3% | MOLT-4 leukemia 90.8%

CC(C)OC(=O)c1ccc([N+](=O)[O-])cc1
inactive: SK-MEL-2 melanoma 122% | EKVX NSCLC 96% | SN12C renal 97.7% | UO-31 renal 104% | TK-10 renal 113% | ACHN renal 114% | CAKI-1 renal 103% | A498 renal 79.2% | CCRF-CEM leukemia 103% | MOLT-4 leukemia 113%

CCOC(=O)c1ccc(N(CCC(=O)O)C(C)=O)cc1
inactive: SK-MEL-2 melanoma 105% | EKVX NSCLC 130% | SN12C renal 107% | UO-31 renal 79% | TK-10 renal 105% | ACHN renal 112% | CAKI-1 renal 101% | A498 renal 104% | CCRF-CEM leukemia 98.3% | MOLT-4 leukemia 104%

CN1CCN(Cc2ccc(NC(=O)c3ccc(C#N)c(C#Cc4cnc(N)c5ncccc45)c3)cc2C(F)(F)F)CC1
active: UO-31 renal -81.8% | ACHN renal -56.4%
inactive: SK-MEL-2 melanoma 72.4% | EKVX NSCLC 96.6% | SN12C renal 86.3% | TK-10 renal 76.9% | CAKI-1 renal 94.1% | A498 renal 89.5% | CCRF-CEM leukemia 27% | MOLT-4 leukemia 59.6%

CCN(CC)CCCCCCCNc1cc(OC)cc2c(C)ccnc12
inactive: SK-MEL-2 melanoma 109% | EKVX NSCLC 86.7% | SN12C renal 81.6% | UO-31 renal 38.2% | TK-10 renal 110% | ACHN renal 87.7% | CAKI-1 renal 94% | A498 renal 63.2% | CCRF-CEM leukemia 83.7% | MOLT-4 leukemia 72%

Nc1cccc(S(=O)(=O)c2cccc(N)c2)c1
inactive: SK-MEL-2 melanoma 116% | EKVX NSCLC 105% | SN12C renal 112% | UO-31 renal 95.8% | TK-10 renal 123% | ACHN renal 102% | CAKI-1 renal 98.4% | A498 renal 108% | CCRF-CEM leukemia 102% | MOLT-4 leukemia 10.4%

O=C(NNC(=S)Nc1ccccc1)c1ccc(Nc2ncnc3c2cnn3-c2cccc(Br)c2)cc1
inactive: SK-MEL-2 melanoma 105% | EKVX NSCLC 105% | SN12C renal 96.1% | UO-31 renal 82.3% | TK-10 renal 106% | ACHN renal 106% | CAKI-1 renal 93.4% | A498 renal 102% | CCRF-CEM leukemia 108% | MOLT-4 leukemia 104%

CN1CCN(Cc2ccc(NC(=O)c3cncc(C#Cc4ccc(N)nc4)c3)cc2C(F)(F)F)CC1
inactive: TK-10 renal 12.7% | CCRF-CEM leukemia 13%
active: SK-MEL-2 melanoma -47.8% | EKVX NSCLC 7.69% | SN12C renal 4.16% | UO-31 renal -1.73% | ACHN renal -3.03% | CAKI-1 renal 8.16% | A498 renal -33.8% | MOLT-4 leukemia 5.85%

CN(C)c1ccc(Nc2c3ccccc3nc3ccccc23)cc1
active: UO-31 renal -31% | ACHN renal -18.8% | CAKI-1 renal -13.5% | MOLT-4 leukemia 6.01%
inactive: SK-MEL-2 melanoma 40.1% | EKVX NSCLC 19.1% | SN12C renal 16.4% | TK-10 renal 34.1% | A498 renal 14.2% | CCRF-CEM leukemia 19.9%

COc1c(B(O)O)cccc1-c1nc2c(F)cc3n[nH]c(C)c3c2c2c1CCCC2
active: SK-MEL-2 melanoma -10.3% | UO-31 renal -2.78% | TK-10 renal -2.49% | ACHN renal 8.08% | CAKI-1 renal 0.215% | A498 renal -53.6%
inactive: EKVX NSCLC 34.8% | SN12C renal 19.3% | CCRF-CEM leukemia 17.7% | MOLT-4 leukemia 28.7%

COc1ccc(C(=O)C(CN(C)C)c2ccccc2)cc1 (stereo not given)
active: UO-31 renal -18.7% | ACHN renal -71.4% | CAKI-1 renal -46.7%
inactive: SK-MEL-2 melanoma 14.6% | EKVX NSCLC 28.1% | SN12C renal 31.4% | TK-10 renal 29.5% | A498 renal 60.2% | CCRF-CEM leukemia 12.6% | MOLT-4 leukemia 21.7%

Cn1nc(C(F)(F)F)cc1-c1c[nH]c(OCc2ccc(Cl)cc2)c(-c2ccc(Cl)c(C(F)(F)F)c2)c1=O
inactive: CCRF-CEM leukemia 10.5%
active: SK-MEL-2 melanoma -31.4% | EKVX NSCLC 5.56% | SN12C renal 4.1% | UO-31 renal -1.38% | TK-10 renal 3.46% | ACHN renal -15.8% | CAKI-1 renal -22.7% | A498 renal -60.9% | MOLT-4 leukemia -9.43%

COc1cc(C)c2c(=O)c3c(oc2c1)C(=O)c1c(O)c(OC)cc(O)c1C3=O
active: SK-MEL-2 melanoma -25.7% | UO-31 renal 0.808% | ACHN renal 0.624%
inactive: EKVX NSCLC 32.6% | SN12C renal 16.8% | TK-10 renal 23.8% | CAKI-1 renal 12.6% | A498 renal 89% | CCRF-CEM leukemia 10.4% | MOLT-4 leukemia 16.3%

C=CCOc1c(Br)cc(Br)cc1Br
inactive: SK-MEL-2 melanoma 69.3% | EKVX NSCLC 64% | SN12C renal 62.9% | UO-31 renal 28.2% | TK-10 renal 102% | ACHN renal 48.7% | CAKI-1 renal 76.5% | A498 renal 55.9% | CCRF-CEM leukemia 43.6% | MOLT-4 leukemia 64.6%

COc1ccc2[nH]cc(/C=C3\C(=O)Nc4ccccc43)c2c1
active: UO-31 renal -14.7% | CAKI-1 renal -0.757% | MOLT-4 leukemia 1.26%
inactive: SK-MEL-2 melanoma 12.6% | EKVX NSCLC 49% | SN12C renal 49.5% | TK-10 renal 53% | ACHN renal 34.6% | A498 renal 40.5% | CCRF-CEM leukemia 14%

CN1CCN(Cc2ccc(NC(=O)c3cccc(C#Cc4cnc(N)c5ncccc45)c3F)cc2C(F)(F)F)CC1
active: SK-MEL-2 melanoma -1.16% | UO-31 renal -96.6% | ACHN renal -77.2% | A498 renal -15.1% | CCRF-CEM leukemia 7.7% | MOLT-4 leukemia 1.77%
inactive: EKVX NSCLC 66.8% | SN12C renal 44.5% | TK-10 renal 56.2% | CAKI-1 renal 33.6%

C/C(=N\NC(=S)Nc1ccccc1)c1ccccn1
active: UO-31 renal -1.12% | CAKI-1 renal 6.16% | MOLT-4 leukemia 8.83%
inactive: SK-MEL-2 melanoma 73.5% | EKVX NSCLC 12.9% | SN12C renal 39.2% | TK-10 renal 50.9% | ACHN renal 17.7% | A498 renal 29.1% | CCRF-CEM leukemia 16.7%
